From PubChem BioAssay (EPA / NIEHS)
Results filed as inconclusive are left out. Calls of active or inactive are those of the source. Rule for the calls: active = hit-call score of the fitted dose curve at least 0.9, where 1 is the maximum; inconclusive = response in the unintended direction; inactive = score below 0.9.

The compounds below were run against Retinoic acid receptor RXR-alpha (Homo sapiens) (UniProt P19793) (assay: ATG_RXRa_TRANS: Attagene TRANS-FACTORIAL HepG2 Assay for human Retinoid X Receptor alpha (RXRa) (AID 2283012)).
Protocol: ATG_TRANS is a cell-based, multiplexed-readout assay that uses HepG2, a human liver cell line, with measurements taken at 24 hours after chemical dosing in a 24-well plate.ATG_RXRa_TRANS is one of 30 assay component(s) measured or calculated from the ATG_TRANS assay. It is designed to make measurements of mRNA induction, a form of inducible reporter, as detected with fluorescence intensity signals by Reverse transcription polymerase chain reaction (RT-PCR) and Capillary electrophoresis technology.Data from the assay component ATG_RXRa_TRANS was analyzed into 1 assay endpoint. This assay endpoint, ATG_RXRa_TRANS, was analyzed in the positive analysis fitting direction relative to DMSO as the negative control and baseline of activity. Using a type of inducible reporter, measures of mRNA for gain-of-signal activity can be used to understand the reporter gene at the transcription factor-level as they relate to the gene RXRA. Furthermore, this assay endpoint can be referred to as a primary readout, because this assay has produced multiple assay endpoints where this one serves a reporter gene function. To generalize the intended target to other relatable targets, this assay endpoint is annotated to the nuclear receptor intended target family, where the subfamily is non-steroidal.
Human liver HepG2 cells are transiently transfected with multiple reporter transcription units (MRTUs) in 6-well plates using FuGene 6 reagent (Roche; 3 ml FuGene/1 mg DNA). The MRTU constructs are regulated by a cis-regulating element (promoter). […] A major difference between the CIS and TRANS system is that in CIS activities of endogenous TFs are measured, whereas the TRANS assay evaluates changes in activities of exogenous, chimeric NR-Gal4 proteins. […] At the end of 24 hour incubation, total RNA was isolated using TriZol reagent (Invitrogen). The isolated RNA is then reverse-transcribed using oligo(dT) primer and Mo-MLV reverse transcriptase (Invitrogen) with DNAse I (Ambion) treatment for 30 min. The one-tenth of the produced cDNA was amplified by PCR using Taq DNA polymerase (Invitrogen) and two reporter sequence-specific primers. The PCR products were fluorescently labeled by primer extension with 6-arboxyfluorescein (6-FAM) 5'-labeled reporter sequence-specific primer (2 min at 95 C, 20 s at 68 C and 10 min at 72 C) and these products were digested with 5U of HpaI (New England Biolabs) for 2h at 37 C. The fragments were purified using Qiaquick PCR columns (Qiagen), analyzed on an ABI 3130xL genetic analyzer (Applied Biosystems) with peak positions identified by using a set of X-rhodamine (ROX)-labeled MapMarker1000 molecular weight standards (BioVentures). The raw capillary electrophoresis data was processed using Attagraph software (Attagene).

Chain of Retinoic acid receptor RXR-alpha (Homo sapiens) (P19793 whole entry, looked up): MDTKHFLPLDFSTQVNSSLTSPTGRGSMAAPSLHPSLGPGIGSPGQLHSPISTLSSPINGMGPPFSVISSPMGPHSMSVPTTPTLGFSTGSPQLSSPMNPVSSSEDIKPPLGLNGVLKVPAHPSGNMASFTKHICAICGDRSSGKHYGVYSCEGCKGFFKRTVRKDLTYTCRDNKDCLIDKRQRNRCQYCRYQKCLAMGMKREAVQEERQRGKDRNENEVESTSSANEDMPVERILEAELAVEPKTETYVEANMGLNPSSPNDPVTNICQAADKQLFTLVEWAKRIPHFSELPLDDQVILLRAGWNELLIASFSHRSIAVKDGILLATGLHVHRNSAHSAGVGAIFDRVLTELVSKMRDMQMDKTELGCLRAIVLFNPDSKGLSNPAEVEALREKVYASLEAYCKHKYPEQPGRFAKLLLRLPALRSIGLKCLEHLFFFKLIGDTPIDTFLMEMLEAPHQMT

outcome, inactive:
N#Cc1ccccc1
O=C(O)C[C@H](O)C[C@H](O)/C=C/c1c(C2CC2)nc2ccccc2c1-c1ccc(F)cc1
C[C@H]1C[C@H]2[C@@H]3CCC4=CC(=O)C=C[C@]4(C)[C@@]3(F)[C@@H](O)C[C@]2(C)[C@@]1(O)C(=O)COP(=O)(O)O
CCCCCCCCCC=O
O=C(O)Cc1cccc2ccccc12
CCc1ccc(C=O)cc1
CC(=O)OCCC(C)CC(C)(C)C (stereo not given)
C/C=C(\C)C(=O)OCc1ccccc1
CCCOCC(C)O (stereo not given)
C=C(C)C1CCC(C)CC1O (stereo not given)
[Ca+2]
NC(=O)c1ccccc1Cl
CC(C)=CCC[C@H](C)CC=O
Cc1cccc(C)c1[N+](=O)[O-]
CC(C)(C#N)c1cc(Cn2cncn2)cc(C(C)(C)C#N)c1
Nc1cccc(S(=O)(=O)c2cccc(N)c2)c1
CCOC(=S)SSC(=S)OCC
COC(=O)C1=C(C)NC(C)=C(C(=O)OCCN(C)Cc2ccccc2)C1c1cccc([N+](=O)[O-])c1 (stereo not given)
N#Cc1ccc(CC(=NNC(=O)Nc2ccc(OC(F)(F)F)cc2)c2cccc(C(F)(F)F)c2)cc1
CCCC1CCC(=O)O1 (stereo not given)
CN1Cc2c(N)cccc2C(c2ccccc2)C1 (stereo not given)
CN1[C@@H]2CC(OC(=O)[C@H](CO)c3ccccc3)C[C@H]1[C@@H]1O[C@@H]12 (stereo not given in full)
CC(c1cc2ccccc2s1)N(O)C(N)=O (stereo not given)
O=P(c1ccccc1)(c1ccccc1)c1ccccc1
C=CCOC(=O)CCC1CCCCC1
CN(C)c1ccc(O)c2c1C[C@H]1C[C@H]3[C@H](N(C)C)C(=O)C(C(N)=O)=C(O)[C@@]3(O)C(=O)C1=C2O
C=CCOc1nc(OCC=C)nc(OCC=C)n1
CCCCc1ccc(N)cc1
CSc1nnc(C(C)(C)C)c(=O)[nH]1
CC(=O)Nc1ccc(CC(=O)O)cc1
CC(C=O)Cc1ccc(C(C)C)cc1 (stereo not given)
Clc1ccc2c(c1)C(N1CCNCC1)=Nc1ccccc1O2
Nc1cc([N+](=O)[O-])ccc1O
C=C(C)[C@@H]1CC[C@@H](C)C[C@@H]1O
CCCCO
COc1ccc(OC)c(OC)c1
CCC(=O)OCc1ccccc1

AC50, active:
C#C[C@]1(O)CC[C@H]2[C@@H]3CCC4=Cc5oncc5C[C@]4(C)[C@H]3CC[C@@]21C 120 µM
COc1c(Cl)c(Cl)c(Cl)c(Cl)c1Cl 29.1 µM
COc1cc(C(C)(C)C)c(O)c(C(C)(C)C)c1 15.4 µM
